Test results reported in PubChem BioAssay (NCATS).
Records with an inconclusive call do not appear. Where a call stands in place of a potency, no number is given. A number with no mark means an inactive call. Activity calls are given as the source filed them. The call rests on the fitted dose curve; in most records, active means well fitted curve in the direction sought with a large enough effect; inconclusive means small, poorly fitted or top-dose-only effect, or another doubt; inactive means no such curve, though single readings can be large; an effect the other way counts as inactive or inconclusive.

Each compound was assayed against Rap guanine nucleotide exchange factor 4 (Homo sapiens) (UniProt Q8WZA2) (assay: Confirmatory qHTS for agonist of cAMP-regulated guanine nucleotide exchange factor 4 (EPAC2) (AID 1645884;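 further: nucleotide exchange releases bodipy-GDP from Rap1 and this lowers its fluorescence; nearly all actives have a fitted effect of over 65% in size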)). Conditions: EPAC2 GEF activity, Rap1B-BODIPY-GDP fluorescence; series mostly up to 154 µM.
Sequence of Rap guanine nucleotide exchange factor 4 (Homo sapiens) (Q8WZA2 whole entry, looked up): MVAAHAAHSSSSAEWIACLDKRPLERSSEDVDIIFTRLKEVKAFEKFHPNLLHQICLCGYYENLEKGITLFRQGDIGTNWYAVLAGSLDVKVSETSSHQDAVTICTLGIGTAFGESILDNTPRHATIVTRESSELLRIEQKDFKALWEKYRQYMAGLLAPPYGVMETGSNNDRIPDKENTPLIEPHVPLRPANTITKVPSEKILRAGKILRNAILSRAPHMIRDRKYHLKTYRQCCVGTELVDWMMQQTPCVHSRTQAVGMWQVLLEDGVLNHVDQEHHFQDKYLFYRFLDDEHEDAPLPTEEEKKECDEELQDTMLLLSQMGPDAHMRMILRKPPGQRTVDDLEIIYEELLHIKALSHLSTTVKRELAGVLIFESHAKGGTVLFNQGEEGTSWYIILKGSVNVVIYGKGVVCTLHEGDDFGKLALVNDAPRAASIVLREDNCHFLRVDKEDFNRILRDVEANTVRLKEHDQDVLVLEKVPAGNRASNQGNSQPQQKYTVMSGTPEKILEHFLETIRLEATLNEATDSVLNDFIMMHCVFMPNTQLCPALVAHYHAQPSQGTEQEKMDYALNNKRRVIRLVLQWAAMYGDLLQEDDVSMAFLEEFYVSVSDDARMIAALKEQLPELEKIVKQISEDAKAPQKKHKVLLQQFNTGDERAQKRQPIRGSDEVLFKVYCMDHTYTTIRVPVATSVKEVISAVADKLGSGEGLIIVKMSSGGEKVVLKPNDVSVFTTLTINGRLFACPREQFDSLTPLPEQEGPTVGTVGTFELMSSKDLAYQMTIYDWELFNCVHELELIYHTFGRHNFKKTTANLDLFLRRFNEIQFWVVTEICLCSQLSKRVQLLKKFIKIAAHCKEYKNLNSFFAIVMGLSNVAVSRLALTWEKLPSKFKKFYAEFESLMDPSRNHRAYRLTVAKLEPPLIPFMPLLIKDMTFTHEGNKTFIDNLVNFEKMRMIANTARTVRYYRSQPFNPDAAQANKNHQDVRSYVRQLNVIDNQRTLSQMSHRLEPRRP

Compound	activation	Potency
CCCC1=C(C(=O)OCC)C(c2ccco2)C(C#N)=C(N)O1 (centres undefined)	2.29% [at 17.1 µM, percent relative to cAMP agonist control]	
CCOc1ccccc1NC(=O)C1CCN(c2nc(-c3ccc(OC)cc3)no2)CC1	2.09% [at 17.1 µM, percent relative to cAMP agonist control]	
CCn1c(SCC(=O)N/N=C/C=C/c2ccco2)nnc1-c1ccccc1		inactive
COC(=O)c1ccc2nc(-c3ccc(F)cc3)c(Cc3ccc(C)cc3)n2c1	1.87% [at 17.1 µM, percent relative to cAMP agonist control]	
CCOC(=O)C1=CN(Cc2cccc(F)c2)S(=O)(=O)NC1c1ccc(Br)cc1F (centres undefined)		inactive
Cc1ccc(CNc2nc(NCc3ccccc3)nc3ccsc23)c(C)c1		inactive
O=C(Nc1cccc(F)c1)c1ccc(-c2cccnc2)c2ccoc12		inactive
CC1=C(C(=O)Nc2ccccc2)C(c2ccc[nH]2)n2ncnc2N1 (centres undefined)		inactive
Cc1ccc(O)c(-c2n[nH]c3c2C(c2ccccc2F)N(Cc2ccco2)C3=O)c1 (centres undefined)		inactive

The compounds below were run against Rap guanine nucleotide exchange factor 4 (Homo sapiens) (UniProt Q8WZA2) (assay: Confirmatory qHTS for antagonist of cAMP-regulated guanine nucleotide exchange factor 4 (EPAC2) (AID 1645885; further: nearly all actives have a fitted effect of over 25% in size; further: potency means the concentration at half of the fitted maximal effect)). Conditions: EPAC2 Rap1B-BODIPY-GDP exchange fluorescence, biochemical; series mostly up to 12.7 µM.

Compound	Potency	outcome
CCc1nc2c(OCc3ccc(C(=O)OC)cc3)cccn2c1N(C)C(=O)c1ccc(C)cc1	inactive	
CC(C)C(CCNC(=O)CC(Cc1ccccc1)c1ccco1)c1ccco1 (centres undefined)	inactive	
CCCC(=O)OC1CC(C)N(C(=O)c2ccccc2)c2ccc(C)cc21 (centres undefined)	3.38 µM (active)	
COCCCn1c(=O)/c(=C\c2ccccc2OC(C)C)s/c1=C(/C#N)C(=O)Nc1ccc(C(=O)O)cc1	inactive	
O=S(=O)(Nc1nc2ccc(Cl)cc2s1)c1cccs1	inactive	
CCOc1ccc(N2C(=O)C3Sc4[nH]c(=O)sc4C(/C=C/c4ccccc4)C3C2=O)cc1 (centres undefined)	inactive	
N#CCC(=O)N/N=C/c1coc2ccccc2c1=O	inactive	
Cc1ccc(C)c(OC(C)C(=O)Nc2ccc(S(=O)(=O)Nc3nccs3)cc2)c1 (centres undefined)	33.8 µM (active)	
CCc1nc2c(OCc3ccc(C(F)(F)F)cc3)cccn2c1N(C)C(=O)c1ccc(C)cc1	inactive	
O=C(Nc1ccccc1C(=O)O)c1cccc(NC(=O)c2ccc(Br)o2)c1	inactive	
CCOc1ccccc1Oc1ncnc2c1oc1ccccc12		inactive [at 12.7 µM]
COCCNc1nc2cc(-c3ccsc3)sc2c(=O)n1C	inactive	
CCOC(=O)c1cc2c(ccn2C)n1CC(=O)N1CCN(c2cccc(C(F)(F)F)c2)CC1	inactive	
Cc1ccc(C)c(Cn2c(CN(C)Cc3ccccc3)nc3c2c(=O)n(C)c(=O)n3C)c1	inactive	
CN(C)c1ccc(-c2[nH][nH]c(=O)c2NC(=O)c2ccccn2)cc1	inactive	
Cc1ccc(Nc2c(-c3ccccn3)nc3cccc(C)n23)cc1	inactive	
CC(c1ccccc1)n1cc2c(c1-c1ccccc1Br)c(=O)n(C)c(=O)n2C (centres undefined)	inactive	
O=C(O)c1ccc(N2C(=O)CC(SC(=NCc3ccc4c(c3)OCO4)Nc3ccc(F)cc3)C2=O)cc1 (centres undefined)	inactive	
O=S(=O)(Nc1cc(Sc2ncn[nH]2)c(O)c2ccccc12)c1ccccc1	inactive	
COC(=O)[C@]12CCCCC=C1N(CCC1=CCCCC1)C(=O)[C@H](CC(=O)NCc1cccc(C(F)(F)F)c1)C2	inactive	

Compound	Potency	outcome
O=C(COc1ccccc1-c1ccccc1)NCc1ccco1		inactive [at 12.7 µM]
Cc1occc1-c1nnc(SCC(=O)c2cc3ccccc3oc2=O)o1	inactive	
CCOC(=O)Cc1cc(=O)n2[nH]c(-c3ccccc3)c(-c3ccccc3)c2n1	inactive	
O=C1Cc2ccccc2C(=O)N1CCc1ccccc1	inactive	
CCn1c(=O)c(C(=O)Nc2ccccc2S(N)(=O)=O)c(O)c2ccccc21	inactive	
Cc1cccc(Nc2nnc(SC/C(O)=C(\C#N)c3nc4ccccc4[nH]3)s2)c1	inactive	
CC(C)Cc1ccc(CN2CCCC(NC(=O)c3cnc4ccccn4c3=O)C2)cc1 (centres undefined)	inactive	
COc1ccc(Oc2cn[nH]c2-c2ccc(OC)cc2O)cc1	inactive	
O=C(CSc1ccc2ccccc2c1)Nc1ccc(S(=O)(=O)Nc2nccs2)cc1	inactive	
O=C(Nc1cccc(Cl)c1)Nc1ccccc1NS(=O)(=O)c1cccs1	inactive	
O=C(N/N=C/c1ccc(Sc2ccccn2)o1)c1cc2ccccc2cc1O	inactive	
CCCC1=C(C(=O)OCC)C(c2ccco2)C(C#N)=C(N)O1 (centres undefined)	inactive	
CCOc1ccccc1NC(=O)C1CCN(c2nc(-c3ccc(OC)cc3)no2)CC1	inactive	
CCn1c(SCC(=O)N/N=C/C=C/c2ccco2)nnc1-c1ccccc1	inactive	
COC(=O)c1ccc2nc(-c3ccc(F)cc3)c(Cc3ccc(C)cc3)n2c1	inactive	
CCOC(=O)C1=CN(Cc2cccc(F)c2)S(=O)(=O)NC1c1ccc(Br)cc1F (centres undefined)	inactive	
Cc1ccc(CNc2nc(NCc3ccccc3)nc3ccsc23)c(C)c1	inactive	
O=C(Nc1cccc(F)c1)c1ccc(-c2cccnc2)c2ccoc12	inactive	
CC1=C(C(=O)Nc2ccccc2)C(c2ccc[nH]2)n2ncnc2N1 (centres undefined)	inactive	
Cc1ccc(O)c(-c2n[nH]c3c2C(c2ccccc2F)N(Cc2ccco2)C3=O)c1 (centres undefined)	inactive	
